Results filed as inconclusive are left out. Unless noted, calls come from the whole dose curve; as a rule, active = well fitted curve in either direction with a large enough effect (not every such curve was filed as active); inconclusive = small, poorly fitted or top-dose-only effect, or another doubt; inactive = flat fitted curve, though single readings scatter.
Columns and labels:
[1] = AP1 Signaling Pathway (AID 357); details: ME-180 AP-1-bla reporter, EGF-induced, beta-lactamase ratio, 5 h; at 17.2 µM (top of the series) unless noted;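 note: ME-180 reporter cells stimulated with EGF at its EC50 level; % is set by controls: 0 for no effect and ±100 for the full control effect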
Summary of the method: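 AP-1-bla ME-180 cells, Opti-MEM + 0.5% dialyzed FBS, plated overnight 37 °C. Cpd titration + EC50 EGF, 5 h 37 °C. CCF4 2.5 h RT; ex 405, em 460/530 ratio → %activity, AC50.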

[2] = NFAT Signaling Pathway (AID 444); details: Jurkat NFAT-bla M1, carbachol, beta-lactamase ratio, 5 h; at 17.2 µM (top of the series) unless noted;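 note: carbachol stimulus at about its EC50 of 1 µM final; % is set by controls: 0 for no effect and ±100 for the full control effect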
Summary of the method: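 Read-out: CCF4 FRET ratio (460 nm/530 nm) after 1 h RT dye loading, used for %activity and AC50 from titration series. Cells: Jurkat NFAT-β-lactamase/M1 line, treated with compound plus 1 uM carbachol for 5 h, 37 °C.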

[3] = Stat Signaling Pathway (AID 446); details: ME-180 (cervical carcinoma) SIE beta-lactamase reporter, IL-6 stimulated, 5 h; at 17.2 µM (top of the series) unless noted;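 note: ME-180 cervical cancer cells given 40 pM IL-6 alongside compound; SIE-controlled beta-lactamase reporter measured as 460/530 nm FRET emission ratio; % is set by controls: 0 for no effect and ±100 for the full control effect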
Summary of the method: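 Compound effects on IL-6-induced STAT reporter activity were measured in ME-180 cells. After overnight culture, cells were co-treated with 40 pM IL-6 for 5 hrs before beta-lactamase substrate loading at room temperature.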

[4] = molecular target: Glucocorticoid receptor (Homo sapiens) (UniProt P04150); test: GR-GFP Redistribution (AID 450;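 active = compounds whose dose series gives a full or clear partial fitted curve of increased nuclear translocation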; note: potency is the fitted concentration of half-maximal effect)
Chain of Glucocorticoid receptor (Homo sapiens) (P04150 whole entry, looked up): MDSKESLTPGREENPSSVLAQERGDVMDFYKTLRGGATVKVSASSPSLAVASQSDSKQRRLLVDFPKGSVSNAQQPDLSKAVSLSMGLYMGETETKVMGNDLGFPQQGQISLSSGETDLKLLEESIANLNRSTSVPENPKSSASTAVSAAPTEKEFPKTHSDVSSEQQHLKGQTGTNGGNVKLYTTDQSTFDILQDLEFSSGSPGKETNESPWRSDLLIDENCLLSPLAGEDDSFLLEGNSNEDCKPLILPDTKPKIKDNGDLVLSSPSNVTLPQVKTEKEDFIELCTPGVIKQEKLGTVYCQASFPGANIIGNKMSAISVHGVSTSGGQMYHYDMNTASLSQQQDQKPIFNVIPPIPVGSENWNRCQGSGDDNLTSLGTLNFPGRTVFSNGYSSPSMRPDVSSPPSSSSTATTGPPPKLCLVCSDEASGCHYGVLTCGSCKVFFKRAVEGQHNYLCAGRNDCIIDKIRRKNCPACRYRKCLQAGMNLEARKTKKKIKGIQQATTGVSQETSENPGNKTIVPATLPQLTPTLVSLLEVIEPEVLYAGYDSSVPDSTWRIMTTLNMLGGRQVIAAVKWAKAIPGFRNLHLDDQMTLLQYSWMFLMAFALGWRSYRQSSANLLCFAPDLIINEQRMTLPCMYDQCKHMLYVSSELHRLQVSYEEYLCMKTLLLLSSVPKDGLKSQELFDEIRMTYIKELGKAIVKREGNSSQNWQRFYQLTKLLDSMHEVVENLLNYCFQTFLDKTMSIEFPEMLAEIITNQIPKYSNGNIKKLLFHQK

CCOC(=O)C(c1ccccc1)N1CCN(c2ccc(OC)cc2)CC1 (centres undefined)
inactive: activity change, negative = inhibition [1] -19.8% | activity change, negative = inhibition [2] 19.4% | activity, negative = inhibition [3] 4.69% | Potency [4] > 20.6 µM

Clc1ccc(-n2ncc3c(NCc4ccco4)ncnc32)cc1
inactive: activity change, negative = inhibition [1] -19.6% | activity change, negative = inhibition [2] 1.57% | activity, negative = inhibition [3] -20.9% | Potency [4] > 20.6 µM

O=C1N[C@@H](Cc2cnc[nH]2)C(=O)N2CCC[C@@H]12
inactive: activity change, negative = inhibition [1] 15.2% | activity change, negative = inhibition [2] -19.2% | activity, negative = inhibition [3] 4.85% | Potency [4] > 20.6 µM

COc1ccccc1-n1c(=O)c2c3c(sc2n2c(SC(C)C)nnc12)CCC3
inactive: activity change, negative = inhibition [1] -5.57% | activity change, negative = inhibition [2] -27.1% | activity, negative = inhibition [3] 10.5% | Potency [4] > 20.6 µM

O=S(=O)(c1cccc2nsnc12)N1CCN(C/C=C/c2ccccc2)CC1
inactive: activity change, negative = inhibition [1] -6.7% | activity change, negative = inhibition [2] -13.3% | activity, negative = inhibition [3] -15.9% | Potency [4] > 20.6 µM

CCC1SC2=NC(C)=C(C(=O)OCCOC)C(c3ccc(C(=O)OC)cc3)N2C1=O (centres undefined)
inactive: activity change, negative = inhibition [1] 17.5% | activity change, negative = inhibition [2] 6.06% | activity, negative = inhibition [3] -2.24% | Potency [4] > 20.6 µM

Cn1cc(C(=O)NCN2CCCCC2)c2ccccc21
inactive: activity change, negative = inhibition [1] -2.91% | activity change, negative = inhibition [2] -0.662% | activity, negative = inhibition [3] 3.15% | Potency [4] > 20.6 µM

OC(CNCCCN1CCCCC1)COc1ccccc1 (centres undefined)
inactive: activity change, negative = inhibition [1] -10.5% | activity change, negative = inhibition [2] -28.5% | activity, negative = inhibition [3] 9.93% | Potency [4] > 20.6 µM

COc1ccc(OC)c(NC(=O)CSc2nnc(-c3ccco3)n2-c2ccc(C(=O)O)cc2)c1
inactive: activity change, negative = inhibition [1] -4.17% | activity change, negative = inhibition [2] 15.9% | activity, negative = inhibition [3] -4.38% | Potency [4] > 20.6 µM

COc1ccccc1N1CCN(C(=O)c2c(C)cc(=O)oc2C)CC1
inactive: activity change, negative = inhibition [1] 10.3% | activity change, negative = inhibition [2] -1.71% | activity, negative = inhibition [3] 6.24% | Potency [4] > 20.6 µM

CN(C)c1ccc(C=NCC2(O)CCOC(C)(C)C2)cc1 (centres undefined)
inactive: activity change, negative = inhibition [1] -0.248% | activity change, negative = inhibition [2] -9.77% | activity, negative = inhibition [3] 8.53% | Potency [4] > 20.6 µM

Cc1ccc(-c2ccccc2NC(=O)C2C3C=CC(C3)C2C(=O)O)o1 (centres undefined)
inactive: activity change, negative = inhibition [1] -3.25% | activity change, negative = inhibition [2] -9.53% | activity, negative = inhibition [3] 11.2% | Potency [4] > 20.6 µM

C/C=C/c1ccccc1OCc1ccc(C(=O)O)o1
inactive: activity change, negative = inhibition [1] -6.57% | activity change, negative = inhibition [2] -2.78% | activity, negative = inhibition [3] -2.17% | Potency [4] > 20.6 µM

COC(=O)c1ccc(Cn2nnc3c(sc4nc(N5CCOCC5)c5c(c43)CCCC5)c2=O)o1
inactive: activity change, negative = inhibition [1] 0.759% | activity change, negative = inhibition [2] -21.1% | activity, negative = inhibition [3] -4.56% | Potency [4] > 20.6 µM

CCOC(=O)c1[nH]c2cc3c(cc2c1NC(=O)CN1CCC2(CC1)OCCO2)OCO3
inactive: activity change, negative = inhibition [1] -29.3% | activity change, negative = inhibition [2] 6.91% | activity, negative = inhibition [3] -9.66% | Potency [4] > 20.6 µM

CC(Sc1nc(N2CCCCC2)c2c(c1C#N)CCCC2)C(=O)O (centres undefined)
inactive: activity change, negative = inhibition [1] -9.35% | activity change, negative = inhibition [2] -2.56% | activity, negative = inhibition [3] -20.5% | Potency [4] > 20.6 µM

COC(=O)C1=C(C)N=C2SC(C)C(=O)N2C1c1cccc(F)c1 (centres undefined)
inactive: activity change, negative = inhibition [1] -23.7% | activity change, negative = inhibition [2] -3.19% | activity, negative = inhibition [3] -1.23% | Potency [4] > 20.6 µM

NC(=O)C1CCN(CCC(=O)Nc2ccc(Br)cc2)CC1
inactive: activity change, negative = inhibition [1] 11.3% | activity change, negative = inhibition [2] -28.6% | activity, negative = inhibition [3] 5.95% | Potency [4] > 20.6 µM

CCCSc1nnc2n(Cc3ccccc3)c(=O)c3c4c(sc3n12)CCC4
inactive: activity change, negative = inhibition [1] 27.1% | activity change, negative = inhibition [2] 0.0627% | activity, negative = inhibition [3] -7.18% | Potency [4] > 20.6 µM

CC1(C)Cc2c(c(-c3ccccc3)nc(N3CCCC3)c2C(N)=O)CO1
inactive: activity change, negative = inhibition [1] 0.989% | activity change, negative = inhibition [2] -18.8% | activity, negative = inhibition [3] 0.41% | Potency [4] > 20.6 µM

O=C1C=C(NCCNc2c(F)c(F)c(CO)c(F)c2F)CCC1
inactive: activity change, negative = inhibition [1] -0.699% | activity change, negative = inhibition [2] -5.54% | activity, negative = inhibition [3] 2.13% | Potency [4] > 20.6 µM

COc1ccc(C(C)=O)cc1CSCCC(=O)O
inactive: activity change, negative = inhibition [1] 3.88% | activity change, negative = inhibition [2] 2.2% | activity, negative = inhibition [3] 15.2% | Potency [4] > 20.6 µM

COc1ccc(N2C(=O)C3C(C2=O)C2C=CC3C23CC3)c(OC)c1 (centres undefined)
inactive: activity change, negative = inhibition [1] 16.2% | activity change, negative = inhibition [2] 5.04% | activity, negative = inhibition [3] 0.0769% | Potency [4] > 20.6 µM

COc1cccc(C2/C(=C(\O)c3ccc4c(c3)OCCO4)C(=O)C(=O)N2CCCN(C)C)c1OC (centres undefined)
inactive: activity change, negative = inhibition [1] 4.3% | activity change, negative = inhibition [2] 5.21% | activity, negative = inhibition [3] 4.4% | Potency [4] > 20.6 µM

Cc1cc(C)nc(NC(=O)c2ccc(OC(C)C)cc2)n1
inactive: activity change, negative = inhibition [1] -5.46% | activity change, negative = inhibition [2] -4.53% | activity, negative = inhibition [3] -7.33% | Potency [4] > 20.6 µM

CCCc1nnc(SCc2ccc(OCC)cc2)n1N
inactive: activity change, negative = inhibition [1] 4.67% | activity change, negative = inhibition [2] 7.42% | activity, negative = inhibition [3] 10.4% | Potency [4] > 20.6 µM
